According to article PMC6212790, “How bacterial xenogeneic silencer rok distinguishes foreign from self DNA in its resident genome”:
In all, about 33,000 sequences were measured (“e-score”: median about -0.037, highest 2% from about 0.34 on). What follows is part of a selection rich in the highest values, with near analogues and random picks from the rest.

Molecular target: T1, GST-Rok (full length) (Bacillus subtilis subsp. subtilis str. …, UniProt O34857 1-191)
T1 sequence: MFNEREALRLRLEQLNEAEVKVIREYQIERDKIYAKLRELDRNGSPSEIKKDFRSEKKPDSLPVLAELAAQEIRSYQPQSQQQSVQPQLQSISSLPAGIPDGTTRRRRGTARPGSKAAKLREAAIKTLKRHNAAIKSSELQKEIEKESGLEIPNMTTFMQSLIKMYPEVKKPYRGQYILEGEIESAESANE
Assay: protein binding microarray; Rok is a gene silencer of Bacillus subtilis; high values mean tight binding
Settings: protein: recombinant; tags: GST (pTH5325, pDEST15-Magic modified); dsDNA, one strand shown
Method in brief: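 Each has a 25-mer constant primer and a 35-mer variable part from a de Bruijn sequence of order 10, covering every non-palindromic 8-mer at least 32 times (palindromic 16). Preference for each 8-mer is given as a rank-based, unitless enrichment score (E-score). Its range runs from 0.5 (most favored) to −0.5 (most disfavored).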

Compared with AATTCCGT, GACTTTCA is lower in binding signal: -0.114 E-score for the first, -0.125 E-score for the second.

Going from CGGCCAAC to AGAAGATG, the binding signal rises from -0.111 E-score to 0.193 E-score.

Compared with ACTGATAT, CCGTACCG is lower in binding signal: 0.242 E-score for the first, -0.185 E-score for the second.

Compared with CTGAACTA, AAAGTCGA is lower in binding signal: 0.203 E-score for the first, -0.0163 E-score for the second.

First: GTATAACA
Second: ATATAATA
The binding signal of the first is lower: 0.208 E-score for the first, 0.452 E-score for the second.

First: CTATAATA
Second: GTATAAAC
The binding signal of the first is higher: 0.355 E-score for the first, 0.16 E-score for the second.

Compared with CTATAAGA, GTATAAGA is lower in binding signal: 0.244 E-score for the first, 0.199 E-score for the second.

Compared with TTATAAAA, GTATAATA is higher in binding signal: 0.236 E-score for the first, 0.407 E-score for the second.

Going from CTATAATC to ATATAATG, the binding signal rises from 0.279 E-score to 0.303 E-score.

Going from ATATAATC to GTATAAAA, the binding signal rises from 0.152 E-score to 0.343 E-score.

Compared with GATCAGAA, ACGACCGC is lower in binding signal: 0.11 E-score for the first, 0.0315 E-score for the second.

First: CCCGTTTC
Second: CCATCTAG
The binding signal of the first is lower: -0.0198 E-score for the first, -0.0113 E-score for the second.

Going from ATGAGGGC to AGCTGCCT, the binding signal rises from -0.183 E-score to -0.125 E-score.

Compared with CGGTGTTC, AGAACATG is higher in binding signal: -0.0645 E-score for the first, 0.223 E-score for the second.

Going from GGTCTAAA to ATACATCA, the binding signal rises from 0.0268 E-score to 0.191 E-score.

First: CCTATCTC
Second: ACCATCTA
The binding signal of the first is lower: 0.168 E-score for the first, 0.351 E-score for the second.

Going from ATTATCTC to AGTATCTA, the binding signal rises from -0.0512 E-score to 0.343 E-score.

First: AGTATCTG
Second: GCCATCTA
The binding signal of the first is higher: 0.189 E-score for the first, 0.0099 E-score for the second.

Compared with ACCATCTC, ATTATCTA is higher in binding signal: -0.0707 E-score for the first, 0.412 E-score for the second.

Going from CCTATCCA to AGTATCTC, the binding signal rises from -0.0329 E-score to 0.238 E-score.

Compared with ATTATCTG, CCTATCTA is higher in binding signal: 0.284 E-score for the first, 0.34 E-score for the second.

First: CTAACGAG
Second: GCCAAGTA
The binding signal of the first is lower: 0.0146 E-score for the first, 0.107 E-score for the second.

Going from AGCGAGCA to TACCAGCA, the binding signal rises from -0.18 E-score to 0.135 E-score.

Going from GAACAACA to GCTATCTA, the binding signal rises from -0.0557 E-score to 0.33 E-score.

Going from ACTATCTC to ACTATCTA, the binding signal rises from 0.128 E-score to 0.397 E-score.

Compared with ACTTTCTC, CATTTCTA is higher in binding signal: 0.0817 E-score for the first, 0.288 E-score for the second.

Compared with CATTTCGA, AATTTCGA is higher in binding signal: -0.0105 E-score for the first, 0.352 E-score for the second.

Compared with GATTTCGA, ATTTTCTC is higher in binding signal: 0.183 E-score for the first, 0.264 E-score for the second.

Compared with CCTTTCTA, ATTTTCTG is lower in binding signal: 0.158 E-score for the first, -0.139 E-score for the second.

Compared with ACTTTCTA, ATTTTCTA is higher in binding signal: 0.386 E-score for the first, 0.397 E-score for the second.

Going from GATTTCTA to AATTTCTA, the binding signal rises from 0.3 E-score to 0.344 E-score.

Compared with CTTTACGC, AGGCCGTA is lower in binding signal: 0.177 E-score for the first, -0.152 E-score for the second.

Going from CATCGTAA to GTTTCCAA, the binding signal falls from 0.169 E-score to 0.0167 E-score.

Going from CTAGCGTC to AGCTTAGG, the binding signal rises from -0.0555 E-score to 0.072 E-score.

Compared with GGTTTCTA, AGTTTCTA is higher in binding signal: 0.334 E-score for the first, 0.402 E-score for the second.

Going from AGTTTCTC to GACAGAAC, the binding signal falls from 0.274 E-score to -0.0014 E-score.

Going from CCTCTAAC to CCAGTATA, the binding signal rises from -0.0188 E-score to 0.235 E-score.

First: GTAGTATA
Second: CAAGTATA
The binding signal of the first is higher: 0.423 E-score for the first, 0.204 E-score for the second.

Going from GCAGTATA to GAAGTATA, the binding signal falls from 0.275 E-score to 0.169 E-score.

First: CTAGTATC
Second: GTAGTACA
The binding signal of the first is higher: 0.241 E-score for the first, 0.236 E-score for the second.

Going from CTAGTATA to ACAGTATA, the binding signal falls from 0.409 E-score to 0.343 E-score.

Going from CCTAACAG to ATTAGCAA, the binding signal rises from 0.0291 E-score to 0.0548 E-score.

Going from CGCAACTC to AATGACAA, the binding signal rises from -0.103 E-score to 0.16 E-score.

Going from TATTACGA to GCGTATCA, the binding signal falls from 0.296 E-score to 0.0845 E-score.

Going from GAACAGTA to TAACAGTA, the binding signal rises from 0.264 E-score to 0.355 E-score.

Going from CAACAGTA to AGAATGTA, the binding signal falls from 0.316 E-score to 0.201 E-score.

First: AATATTAA
Second: CATATTAC
The binding signal of the first is higher: 0.334 E-score for the first, 0.289 E-score for the second.

Going from AATATTTA to TATATTGA, the binding signal falls from 0.325 E-score to 0.278 E-score.

Going from GATATTAC to CATATTTA, the binding signal falls from 0.364 E-score to 0.324 E-score.

First: CATATTAA
Second: GATATTTA
The binding signal of the first is lower: 0.268 E-score for the first, 0.351 E-score for the second.

Compared with AATATTAC, GATATTAA is higher in binding signal: 0.239 E-score for the first, 0.365 E-score for the second.

Compared with TATATTAA, TGTATTAA is lower in binding signal: 0.364 E-score for the first, 0.241 E-score for the second.

Compared with CCGGTCGA, AGAGACTA is higher in binding signal: -0.102 E-score for the first, 0.093 E-score for the second.

Compared with CCCTCGTA, AGCCAAAT is higher in binding signal: -0.134 E-score for the first, 0.0925 E-score for the second.

First: TAAGAGCA
Second: CGCTGTGA
The binding signal of the first is lower: -0.127 E-score for the first, -0.0511 E-score for the second.

Going from GCTTCAAC to AGCTCCAG, the binding signal falls from 0.127 E-score to -0.0852 E-score.

Going from ACATTCTC to ACGTTCTC, the binding signal falls from 0.0677 E-score to 0.0202 E-score.

First: GGGAAATA
Second: ATTTAGTG
The binding signal of the first is lower: 0.127 E-score for the first, 0.166 E-score for the second.

Going from CATTAGTA to ATTTAGTA, the binding signal rises from 0.227 E-score to 0.363 E-score.

First: AATTAGTA
Second: AATTAGTG
The binding signal of the first is higher: 0.416 E-score for the first, 0.322 E-score for the second.

Going from GTTTAGTA to GCGCATAC, the binding signal falls from 0.272 E-score to 0.0802 E-score.

First: CGTTCTGA
Second: GTAGATAA
The binding signal of the first is lower: -0.0208 E-score for the first, 0.407 E-score for the second.

First: CTAGATAA
Second: GTAGATAC
The binding signal of the first is lower: 0.302 E-score for the first, 0.359 E-score for the second.

Compared with GCAGATAC, TTAGATAA is higher in binding signal: 0.0143 E-score for the first, 0.251 E-score for the second.

Going from CTAGATAC to ACGGTTGC, the binding signal falls from 0.22 E-score to -0.00987 E-score.

Compared with CGACGTAC, ACTGCCGC is lower in binding signal: -0.0209 E-score for the first, -0.152 E-score for the second.

Going from ATAGGAAG to AGGCTCGA, the binding signal falls from 0.0173 E-score to -0.0603 E-score.

Going from TATCTACA to GGTCTACA, the binding signal falls from 0.348 E-score to 0.0329 E-score.

First: AATCTACA
Second: CATCTACA
The binding signal of the first is higher: 0.326 E-score for the first, 0.177 E-score for the second.

Compared with GATCTACA, GCTCTACA is lower in binding signal: 0.369 E-score for the first, -0.114 E-score for the second.

Going from ATTAAATG to AGGCTGTA, the binding signal falls from 0.0625 E-score to 0.00795 E-score.

First: ACTACAAG
Second: CCTACTAC
The binding signal of the first is lower: 0.22 E-score for the first, 0.258 E-score for the second.

Compared with ACTACTGG, ACTACAAT is higher in binding signal: 0.224 E-score for the first, 0.344 E-score for the second.

Going from GCTACTAC to ACTACAAC, the binding signal rises from 0.198 E-score to 0.293 E-score.

First: ACTACTAT
Second: ACAACTAG
The binding signal of the first is higher: 0.465 E-score for the first, 0.351 E-score for the second.

Going from ACAACTAC to ACTACTAC, the binding signal rises from 0.311 E-score to 0.4 E-score.

Compared with ACTACTCT, ACAACTAT is higher in binding signal: 0.184 E-score for the first, 0.33 E-score for the second.

First: ATGCGAGA
Second: CGTTTGTC
The binding signal of the first is higher: 0.00939 E-score for the first, -0.0759 E-score for the second.

Going from CTACCAAC to AGACGCTG, the binding signal falls from 0.164 E-score to -0.151 E-score.

Compared with CAGTCCAA, AGCCCAAC is lower in binding signal: -0.0763 E-score for the first, -0.175 E-score for the second.

Compared with TCCAGAAA, ACTACTCG is higher in binding signal: -0.00865 E-score for the first, 0.187 E-score for the second.

Compared with CCTACTAG, ACTACTAG is higher in binding signal: 0.0992 E-score for the first, 0.346 E-score for the second.

Compared with ATGGTACG, GCATTAAC is lower in binding signal: 0.183 E-score for the first, 0.0561 E-score for the second.

First: TTACTAAA
Second: ATACTAAA
The binding signal of the first is lower: 0.32 E-score for the first, 0.391 E-score for the second.

Compared with ATACTAAT, CTACTAAA is lower in binding signal: 0.378 E-score for the first, 0.357 E-score for the second.

Going from ATACTAAC to CTACTAAC, the binding signal rises from 0.199 E-score to 0.324 E-score.

Compared with ATACTAAG, AGACTAAA is lower in binding signal: 0.175 E-score for the first, -0.0347 E-score for the second.

Going from ACACTAAA to GAGGCATC, the binding signal falls from 0.174 E-score to -0.172 E-score.
